From PubChem
In the library only some 1.2% were active in any assay of this set; here they are far more common.
GSH bead fluor: GSH bead compound fluorescence profile; 190,000 compounds, 0.25% hits; GSH beads flow cytometry, compound fluorescence 488/530 nm; hits give high values; AID 1776; fluorescence (KMESF) at 10 µM; in the data active = fluorescence above about 89;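 also: glutathione beads carrying GST-tagged Bcl family fusion proteins plus one bare bead set; values are compound well signal with DMSO vehicle wells as background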
Avidin fluor: compound fluoresces at 488/530 nm on avidin beads. compound fluorescence 488/530 nm, flow cytometry; hits give high values. fluorescence (KMESF) at 10 µM. 220,000 compounds, 0.38% hits; in the data active = fluorescence above about 47
RGS16-Gao: modulates binding between human RGS16 and Galphao; O15492+P09471; 220,000 compounds, 0.38% hits; bead-based flow cytometry RGS16-Galphao binding, fluorescence; actives lie on both sides; binding response (% of control), % at 10 µM;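 also: Galphao activated by GDP with aluminum fluoride before binding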
Target sequence (O15492 whole entry, looked up): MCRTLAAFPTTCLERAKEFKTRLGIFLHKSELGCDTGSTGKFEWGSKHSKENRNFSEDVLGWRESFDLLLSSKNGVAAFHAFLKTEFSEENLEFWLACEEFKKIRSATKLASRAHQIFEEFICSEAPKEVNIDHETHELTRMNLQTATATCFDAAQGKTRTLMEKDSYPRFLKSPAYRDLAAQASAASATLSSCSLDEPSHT
Target sequence (P09471 whole entry, looked up): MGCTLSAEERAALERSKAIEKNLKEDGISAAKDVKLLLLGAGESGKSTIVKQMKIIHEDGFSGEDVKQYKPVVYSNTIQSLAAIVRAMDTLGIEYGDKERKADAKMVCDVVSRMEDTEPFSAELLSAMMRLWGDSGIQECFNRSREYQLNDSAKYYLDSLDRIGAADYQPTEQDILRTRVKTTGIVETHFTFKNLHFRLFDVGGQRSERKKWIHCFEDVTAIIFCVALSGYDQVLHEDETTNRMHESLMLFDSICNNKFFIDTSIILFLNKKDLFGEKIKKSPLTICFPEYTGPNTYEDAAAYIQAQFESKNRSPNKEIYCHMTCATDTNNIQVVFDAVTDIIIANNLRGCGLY
RGS7-Gao: modulates binding of RGS7 to human Galphao; P09471; Multiplexed bead flow cytometry; actives lie on both sides; binding response (% of control), % at 10 µM; 220,000 compounds, 0.35% hits; AID 1439; in the data active = binding response below about 49% or above about 150%; inconclusive = no clear call, values can overlap the other calls; inactive = in between;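 also: fluorescent Galphao held in activated GDP-AlF4 state binding bead-coupled RGS7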
Target sequence (P09471 whole entry, looked up): as above
RGS4-Gao reg: human RGS4-Galphao interaction regulation | binding response (% of control), % at 10 µM | Multiplexed bead flow cytometry, RGS4-Galphao binding; actives lie on both sides | P09471 | 220,000 compounds, 0.33% hits | AID 1415; in the data active = binding response below about 49% or above about 150%; inactive = in between;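 also: fluorescent Galphao activated with aluminum fluoride binding bead-coupled RGS4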
RGS8-Gao: human RGS8-Galphao interaction regulation; response (percent of control binding), % at 10 µM; multiplexed bead flow cytometry, RGS8-Galphao binding; actives lie on both sides; 220,000 compounds, 0.34% hits; P09471; in the data active = response below about 60% or above about 140%; inactive = in between;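 also: Galphao activated as the GDP aluminium fluoride complex binding bead-coupled RGS8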
RGS4-Gao HTS: regulators of human RGS4-Galphao interaction | shares compounds with RGS16-Gao | multiplexed bead flow cytometry, RGS–Galpha-o binding | RGS4–Galpha-o binding response, % at 10 µM | 1,600 compounds, 99% hits | AID 1504;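 also: fluorescently labeled Galpha-o bound to GDP with aluminium fluoride binding biotinylated RGS beads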
Biotin-avidin: biotin-avidin bead binding disruption counter-screen; shares compounds with RGS16-Gao; streptavidin beads, fluorescein-biotin binding, flow cytometry; inhibition, % at 10 µM; 1,700 tested, under 10 active;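 active = inhibition above 50%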;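 also: median green fluorescence of gated singlet beads compared with DMSO control wells; 0% = DMSO wells and 100% = complete loss of bead fluorescence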
RGS8-Gao confirm: RGS8-Galphao interaction regulation, single point confirmation. shares compounds with RGS16-Gao. AID 1836. bead-based flow cytometry RGS8-Galphao binding, fluorescence; actives lie on both sides. binding response (% of control), % at 10 µM. 1,700 compounds, 3% hits; in the data active = binding response below about 72% or above about 130%; inactive = in between;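 also: Galphao activated as GDP AlF4 complex before binding bead RGS8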
RGS7-Gao confirm: confirmation of regulators of human RGS7-Galphao interaction; AID 1837; bead-based flow cytometry RGS7-Galphao binding; actives lie on both sides; 1,700 compounds, 7.8% hits; shares compounds with RGS16-Gao; response (percent of control binding), % at 10 µM; in the data active = response below about 75% or above about 130%; inactive = in between;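 also: fluorescent Galphao activated with GDP and aluminum fluoride binding bead-coupled RGS7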
RGS16-Gao single: confirmation of regulators of human RGS16-Galphao interaction; shares compounds with RGS16-Gao; bead-based flow cytometry, RGS16-Galphao binding; actives lie on both sides; response (% of control binding), % at 10 µM; 1,700 compounds, 4% hits; AID 1838; in the data active = response below about 74% or above about 130%; inactive = in between;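 also: Galphao activated as the GDP aluminium fluoride complex binding bead-coupled RGS16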
RGS4-Gao single: confirmation of regulators of human RGS4-Galphao interaction; shares compounds with RGS16-Gao; RGS4-Galphao binding, multiplexed bead flow cytometry; actives lie on both sides; binding response (% of control), % at 10 µM; 1,700 compounds, 4% hits; AID 1840; in the data active = binding response below about 74% or above about 130%; inactive = in between
RGS19-Gao conf: RGS19-Galphao interaction regulation, single point confirmation | bead-based flow cytometry RGS19-Galphao binding; actives lie on both sides | shares compounds with RGS16-Gao | 1,700 compounds, 5% hits | response (percent of control binding), % at 10 µM | AID 1841; in the data active = response below about 50% or above about 160%; inactive = in between;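 also: 100% = no compound control and 0% = blank background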
The depositor's hits bear a star; ? = inconclusive; . = no result given; [ ] = dose if it differs, or a comment. Unless noted, no rule for the calls is given here.

SMILES	GSH bead fluor	Avidin fluor	RGS16-Gao	RGS7-Gao	RGS4-Gao reg	RGS8-Gao	others
CCCCCn1c(=O)c(C(=O)Nc2nc(CC(=O)OCC)cs2)c(O)c2ccccc21	96*	22	103.0	102.2	101.5	103.2
CC1(C)CSC(Nc2ccc(F)c(Cl)c2)=N1	253*	7	109.0	103.2	104.1	105.4
O=C1NC(=O)C2(Cc3ccccc3N3CCCC32)C(=O)N1c1ccccc1 (centres undefined)	23	54*	99.7	110.7	98.6	99.2
O=c1[nH]c(O)c(/C=C2\C=NN=C2c2ccccc2)c(=O)[nH]1	266*	5	83.9	87.2	93.0	84.4
COC1=CCC2([N+](=O)[O-])CN(C)CC1([N+](=O)[O-])C2 (centres undefined)	12	12	107.5	103.2	103.1	100.6
c1ccc2c(c1)[nH]c1cnccc12	20	10	109.2	104.6	101.2	105.4
CCC(=NCc1ccco1)c1c(O)n(-c2ccccc2C)c(=O)[nH]c1=O	.	12	100.5	?	104.8	101.7
O=C1CN=C(c2ccccc2)c2cc(Br)ccc2N1Cc1cc(=O)n2ccccc2n1	184*	23	110.7	107.3	106.2	104.2
CCOP(=O)(OCC)c1cc(CC)ccc1O	.	6	99.0	?	99.2	99.3
COc1ccc(C(=O)C23CN4CN(CN(C4)C2)C3)cc1	10	51*	113.0	116.2	102.1	103.7
C1=C(c2c[nH]c3ccccc23)CCNC1	24	14	133.0	151.4*[activator]	166.5*[activator]	107.0	Biotin-avidin=2.0;RGS8-Gao confirm=99.0;RGS7-Gao confirm=135.5*[activator];RGS16-Gao single=103.2;RGS4-Gao single=110.4;RGS19-Gao conf=116.7
Brc1ccc(CN2CCNCC2)s1	269*	8	101.3	99.9	100.5	99.2
CN1CCN(CC(=O)Nc2ccc([N+](=O)[O-])cc2C(=O)c2ccccc2)CC1	13	11	101.7	101.0	101.8	101.3
O=C(Cn1cc(C(=O)c2ccccc2)c2ccccc21)NCc1ccco1	20	50*	111.2	107.9	102.6	105.4
COc1ccc(C(c2c(O)c3ccccc3oc2=O)c2c(C)n(C)n(-c3ccccc3)c2=O)cc1 (centres undefined)	23	13	91.8	93.8	95.8	100.0
CCOC(=O)c1sc(/N=C/c2c(O)n(-c3cccc(C)c3)c(=O)[nH]c2=O)c(C#N)c1C	14	18	98.5	96.8	100.2	102.0
CCOP(=O)(OCC)C(O)c1ccc(OC)cc1 (centres undefined)	.	.	.	.	.	.	Biotin-avidin=1.3;RGS8-Gao confirm=95.6;RGS7-Gao confirm=86.7;RGS16-Gao single=92.7;RGS4-Gao single=91.2;RGS19-Gao conf=68.6
CN(C)P(=NC(=S)c1cccn1C)(N(C)C)N(C)C	27	58*	107.2	116.1	106.6	100.8
CCCC(=O)c1ccc(CP(=O)(OCC)OCC)o1	.	10	107.8	?	104.0	105.6
COc1cc(NC(=O)CN2C3CCC2CC(O)(c2cccnc2)C3)cc(OC)c1 (centres undefined)	11	49*	100.2	113.4	104.0	100.1
CCOC(=O)c1c(C)n(Cc2ccc3c(c2)OCO3)c2ccc(O)cc12	249*	7	94.7	92.0	94.2	97.0
O=P(Oc1ccccc1)(Oc1ccccc1)C(Nc1ccccc1)c1ccccc1 (centres undefined)	9	2	12.2	68.3	68.3	52.9*	RGS4-Gao HTS=68.3*;Biotin-avidin=0.5;RGS8-Gao confirm=100.0;RGS7-Gao confirm=99.5;RGS16-Gao single=102.7;RGS4-Gao single=99.9;RGS19-Gao conf=98.4
Cc1ccc(C)c(C2(O)CC(C)N(C)CC2C)c1 (centres undefined)	11	10	100.5	105.4	101.0	99.6
C/C=C1/CN2C3CC1C(CO)(C(=O)OC)C2Cc1c3n(C)c2ccccc12 (centres undefined)	.	8	91.5	?	93.4	98.8
O=P(O)(O)C#Cc1ccccc1	261*	9	95.2	97.0	97.9	96.7
SMILES	GSH bead fluor	Avidin fluor	RGS16-Gao	RGS7-Gao	RGS4-Gao reg	RGS8-Gao	others
CC[N+](CC)(CC#CCO)CC#Cc1ccccc1	27	10	102.0	104.1	107.1	103.4
O=c1[nH]c(=O)n(CCC2=CCCCC2)c(O)c1C=Nc1cccc(F)c1	12	57*	96.7	113.5	100.3	102.0
Cc1ccc(C(=O)N[C@@H](C)CN2C3=NC[C@@H](Cc4ccccc4)N3C[C@H]2Cc2ccc(O)cc2)cc1Br	22	-1	9.1*	5.7*	16.6*	18.1*	Biotin-avidin=2.0;RGS8-Gao confirm=103.4;RGS7-Gao confirm=103.0;RGS16-Gao single=99.3;RGS4-Gao single=103.1;RGS19-Gao conf=96.3
O=C1N(c2ccc(Cl)cc2)C(c2cccnc2)N2CCCN12 (centres undefined)	64	11	99.2	100.8	100.0	100.9
O=c1[nH]c(=O)n(Cc2ccc(F)cc2)c(O)c1C=NCCCn1ccnc1	17	37	98.9	97.3	97.6	101.7
CC(=O)N1N=C2C3CCN(CC3)C2C1c1ccc(Br)cc1 (centres undefined)	.	8	103.4	?	99.8	100.8
O=c1c2ccccc2nc(-c2ccco2)n1-c1ccccc1	125*	12	112.5	109.1	117.6	106.0
CC(C)N1CC=C(c2c[nH]c3ccccc23)CC1	19	22	97.5	98.1	95.3	96.0
Nc1ccccc1N=Cc1c(O)n(CCC2=CCCCC2)c(=O)[nH]c1=O	10	19	99.9	96.3	99.6	100.0
O=c1[nH]c(=O)n(C2CCCCC2)c(O)c1C1NCCc2ccccc21 (centres undefined)	261*	6	100.4	101.5	105.8	102.6
COc1ccc(C(O)P(=O)(OC(C)C)OC(C)C)cc1 (centres undefined)	.	19	103.2	?	106.8	99.0
Cc1ccc2c(c1)CC1(CN2C)C(=O)NC(=O)N(c2ccc(C)c(C)c2)C1=O (centres undefined)	256*	6	143.1	109.3	112.7	118.5
